Compound activity as filed in PubChem BioAssay.
Pf Dd2 inh: qHTS Primary assay for Inhibitors of Plasmodium falciparum Dd2 growth in vitro | P. falciparum Dd2 growth, SYBR Green, 72 h | Potency, µM (doses to about 28.9 µM), inactives show top-dose activity, negative = inhibition, most hits filed as inhibitors | 120,000 compounds, 4.3% hits | AID 1347417, 2020; active = well fitted inhibition curve with a large enough effect;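 also: plate controls were DMSO vehicle for no effect and reference drug for full effect; nearly all actives have a fitted effect of over 65% in size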
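Readout: SYBR Green fluorescence, 485 nm excitation, 535 nm emission, after ~16 h lysis at 37C. Before that, Dd2-infected red cells (2.5% hematocrit) grew 72 h with compound, 29 uM top final concentration.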
* marks the source's active call; other numbers are inactive results; [ ] = remark or other dose. The full list was thinned out, with hits kept by preference. Potency is read from the fitted curve at half-maximal effect.

For COCC(=O)N(C1CCOCC1)C1CCN(S(=O)(=O)c2cccnc2)CC1 the results were Pf Dd2 inh 28.0%.
CCCC1=Nc2cc(C(=O)N3CCC(C)CC3)ccc2Sc2ccc(C)cc21 was read as Pf Dd2 inh -22.8%.
CC(C)(C)OC(=O)N1CC(NCc2ccccn2)C1 was read as Pf Dd2 inh -1.5%[44.1 µM].
`CCc1ccc2ncc(C(=O)c3ccc(C)c(C)c3)c(N3CCC(C(N)=O)CC3)c2c1` gave Pf Dd2 inh -34.3%.
CC[C@H]1CN(C(=O)C2CC2)CC[C@H]1CC(=O)NCc1ccc2c(c1)OCO2 was read as Pf Dd2 inh -28.4%[44.1 µM].
`O=C1CCSC2(C(=O)N(Cc3ccc(F)cc3)c3ccccc32)N1c1ccccc1` (configuration not stated) gave Pf Dd2 inh -26.7%.
Screening COc1cccc([S+](=O)([O-])N2CCn3c(nn(-c4cccc(Cl)c4)c3=O)C2)c1 returned Pf Dd2 inh -4.3%.
Screening COc1ccc(Nc2c(-c3ccco3)nc3cccc(C)n23)cc1 returned Pf Dd2 inh -18.3%.
For CCN(CC)Cc1cnc2c(C(=O)NC(C)C(=O)N(C)C)cnn2c1 (configuration not stated) the results were Pf Dd2 inh -7.2%.
`Cc1cc(Nc2cccc(C(F)(F)F)c2)nc2ccc(NC(=O)c3cccnc3)cc12` gave Pf Dd2 inh 3.55µM*.
CCOCc1nc(C2CCCN(C(=O)c3ccsc3)C2)no1 (configuration not stated) was read as Pf Dd2 inh 24.3%.
Screening O=C(CCc1ccnc(N2CCOCC2)c1)N1CCN(C(=O)c2ccco2)CC1 returned Pf Dd2 inh 33.6%.
For O=C(NCCOc1ccccc1)c1cnc2n1CCN(Cc1ccc3[nH]ccc3c1)CC2 the results were Pf Dd2 inh 12.6µM*.
COc1ccc(-c2nc(C)nc3c2CN(C(=O)c2ccccc2)CC3)cc1 was read as Pf Dd2 inh inactive.
CC(C)CCN1CCc2nc(N3CCN(C)CC3)[nH]c(=O)c2CC1 was read as Pf Dd2 inh inactive[5.79 µM].
Screening COCCNC(=O)C[C@@H]1O[C@H](CNCc2ccc(F)cc2)[C@@H](O)[C@H]1O returned Pf Dd2 inh 17.5%[44.1 µM].
Screening O=C(CN1CC2CC(C1)[C@H]1CCCC(=O)N1C2)NC1CCCCCC1 (some centres not stated) returned Pf Dd2 inh -11.4%.
For CC1=C[C@@H](CNC(=O)Cn2cnnn2)[C@H](C(C)C)C[C@H]1Cc1nc2ccc(C)cc2[nH]1 the results were Pf Dd2 inh inactive.
Screening O=C1Nc2cc(Cl)ccc2C(=O)N2CC[C@H](NS(=O)(=O)c3cccs3)[C@@H]12 returned Pf Dd2 inh inactive.
For COc1cc2c(cc1OCc1ccncc1)NC(=O)C21CCN(Cc2cccnc2)CC1 the results were Pf Dd2 inh inactive.
Screening Cn1ccnc1CNc1nccc(-c2cnn(-c3ccccc3F)c2)n1 returned Pf Dd2 inh inactive.
Screening CC1=C[C@@H](CNCc2ccncc2)[C@H](C(C)C)C[C@H]1Cc1nnc(C)o1 returned Pf Dd2 inh inactive.
CCN(CC)C(=O)c1c(NC(=O)c2cccc(C)c2)sc2c1CCC(C)C2 (configuration not stated) was read as Pf Dd2 inh -17.8%.
Screening COc1ccc(/C=C\c2onc(C)c2S(=O)(=O)N2CCC(C(=O)Nc3cccc(C)c3C)CC2)cc1 returned Pf Dd2 inh 2.82µM*.
`CCN(CC)CCCNC(=O)Cn1ncc2c3ccccc3n(Cc3ccccc3)c2c1=O` gave Pf Dd2 inh -22.0%.
Screening O=C(C1CC1)N1CCC(OC2CCN(Cc3cccnc3)CC2)CC1 returned Pf Dd2 inh -7.4%.
`COc1ncccc1-c1csc(CN2CCCC(C)(NC(C)=O)C2)c1` (configuration not stated) gave Pf Dd2 inh inactive.
Screening CC(=O)NC[C@H]1OC[C@@H](N(Cc2cccc(C#N)c2)Cc2cccc(C#N)c2)[C@@H]1O returned Pf Dd2 inh inactive.
Screening COc1ccc(-n2nc(C(=O)N3CCN(c4ccc(F)cc4)CC3)c3c4ccccc4n(C)c3c2=O)cc1 returned Pf Dd2 inh 26.9%.
`Cc1ccc(CN(Cc2cccn2-c2nnc(N3CCCC3=O)s2)C(=O)Nc2ccccc2Cl)cc1` gave Pf Dd2 inh 11.2µM*.
For CCn1cc(S(=O)(=O)N2CCC(Cc3nc(-c4ccncc4)n[nH]3)C2)cn1 (configuration not stated) the results were Pf Dd2 inh inactive.
`CCOc1ccccc1C1NC(=O)N(CC(=O)Nc2cccc(C)c2C)C2=C1C(=O)OC2` (configuration not stated) gave Pf Dd2 inh inactive.
`COc1ccc(C(=O)N2CCN(C(=O)COc3ccccc3)CC2)cc1OC` gave Pf Dd2 inh 12.0%.
Screening CC1CCCCN1C(=O)CSc1n[nH]c(-c2ccccc2Cl)n1 (configuration not stated) returned Pf Dd2 inh 7.8%.
For CCOc1ccccc1CNC(=O)c1cc2cn(C3CCCC3)cc2s1 the results were Pf Dd2 inh 12.6µM*.
`COc1ccc(NC(=O)NCc2c(-n3cccc3)sc3c2CCCC3)c(OC)c1` gave Pf Dd2 inh 9.4%.
COc1ccccc1N1CCN(C(=O)CCS(=O)(=O)c2cc(Br)cc3c2N(C(=O)C2CC2)CC3)CC1 was read as Pf Dd2 inh 10µM*.
Screening Cc1ccc2oc([C@H]3CCN(S(=O)(=O)c4ccc(F)cc4)C3)nc2c1 returned Pf Dd2 inh -13.1%[44.1 µM].
Screening Cc1cc(=O)n(CC(=O)Nc2ccc(F)cc2F)c(-c2ccc(F)cc2)n1 returned Pf Dd2 inh inactive.
Screening O=C(c1ccsc1)N1CCCC(Cc2nncn2CC2CC2)C1 (configuration not stated) returned Pf Dd2 inh inactive.
For CCOc1ccccc1CN1CCN(C(=O)CC2CCOCC2)CC1 the results were Pf Dd2 inh -18.4%.
For CCn1nccc1C(=O)N1CCC(N2C(=O)[C@H](OCCOC)[C@@H]2c2ccncc2)CC1 the results were Pf Dd2 inh 6.5%.
CCCCN1C(=O)c2[nH]nc(-c3ccccc3O)c2C1c1ccc(OCc2ccccc2)cc1 (configuration not stated) was read as Pf Dd2 inh 1.41µM*.
`CC(=O)Nc1ccc(-c2ccc(=O)n3c2[C@@H]2C[C@@H](CN(C(=O)c4cccs4)C2)C3)cc1` gave Pf Dd2 inh -20.7%[44.1 µM].
`COc1cc(C2c3c(-c4ccccc4O)n[nH]c3C(=O)N2CCO)ccc1OCC(C)C` (configuration not stated) gave Pf Dd2 inh 10µM*.
COc1ccc(CNC(=O)CC[C@]23CC[C@](C)(O)C[C@H]2C(C)(C)C[C@@H]3NC(=O)c2cccs2)cc1 was read as Pf Dd2 inh inactive.
Screening COc1cccc(N2C(=O)NC(=NC3CCCC3)C23CCCN(CCC(C)C)C3)c1 (configuration not stated) returned Pf Dd2 inh 12.6µM*.
CC(C)COc1ccc(C2=NC(c3ccncc3)=Nc3ccc(F)cc3N2)cc1 was read as Pf Dd2 inh -2.4%.
`O=C(Cn1cnnn1)N1CCC2(CCCNC2=O)C1` (configuration not stated) gave Pf Dd2 inh -7.9%.
CCc1ccc(N2C(=O)CSC23C(=O)N(Cc2cccc(F)c2)c2ccccc23)cc1 (configuration not stated) was read as Pf Dd2 inh -10.6%.
